Assay results reported in publication PMC7862700, “An all-to-all approach to the identification of sequence-specific readers for epigenetic DNA modifications on cytosine”.

Legend:
Experiment in all cases: DAPPL (digital affinity profiling via proximity ligation, sequencing); 10 mM Tris-HCl pH 7.5, 50 mM NaCl, 1 mM DTT, 4% glycerol, room temperature, 30 min; GST-TFs on glutathione beads, 16-mer random dsDNA library, 0.1% formaldehyde crosslink after washing; high values mean tight binding
Details in all cases: protein: recombinant; tags: N-terminal GST; dsDNA, one strand shown
[1] = target: T1, FLI1 (Homo sapiens, UniProt Q01543 1-452)
T1 sequence: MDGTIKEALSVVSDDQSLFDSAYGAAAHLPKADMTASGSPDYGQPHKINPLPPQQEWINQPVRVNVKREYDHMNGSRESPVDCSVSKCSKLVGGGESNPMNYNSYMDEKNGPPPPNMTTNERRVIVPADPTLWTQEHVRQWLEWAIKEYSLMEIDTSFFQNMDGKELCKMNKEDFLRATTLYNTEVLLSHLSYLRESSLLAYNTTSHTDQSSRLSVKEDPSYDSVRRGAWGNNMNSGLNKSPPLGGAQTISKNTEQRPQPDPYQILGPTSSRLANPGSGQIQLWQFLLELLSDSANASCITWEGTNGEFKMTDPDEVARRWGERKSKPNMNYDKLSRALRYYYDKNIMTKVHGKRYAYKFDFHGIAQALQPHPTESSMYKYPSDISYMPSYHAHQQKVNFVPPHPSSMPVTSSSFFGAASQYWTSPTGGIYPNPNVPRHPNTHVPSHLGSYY
Summary of the method: (§1)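 Binding signal is defined as a hexamer's read frequency for one factor over its frequency for the tag-only sample. To obtain reads, GST-fused human transcription factors were expressed in yeast, captured on glutathione beads, barcoded with DNA and pooled with that sample. Pools met 200 nmole of a 16-mer random double-stranded DNA library in Tris/NaCl/DTT/glycerol buffer for 30 min at room temperature before washing, 0.1% formaldehyde crosslinking, proximity ligation (BsaI/T4 ligase, 1 h, 37 °C), PCR and Illumina NextSeq500 sequencing.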

[2] = target: T2, ELK1 (Homo sapiens, UniProt P19419 1-428)
T2 sequence: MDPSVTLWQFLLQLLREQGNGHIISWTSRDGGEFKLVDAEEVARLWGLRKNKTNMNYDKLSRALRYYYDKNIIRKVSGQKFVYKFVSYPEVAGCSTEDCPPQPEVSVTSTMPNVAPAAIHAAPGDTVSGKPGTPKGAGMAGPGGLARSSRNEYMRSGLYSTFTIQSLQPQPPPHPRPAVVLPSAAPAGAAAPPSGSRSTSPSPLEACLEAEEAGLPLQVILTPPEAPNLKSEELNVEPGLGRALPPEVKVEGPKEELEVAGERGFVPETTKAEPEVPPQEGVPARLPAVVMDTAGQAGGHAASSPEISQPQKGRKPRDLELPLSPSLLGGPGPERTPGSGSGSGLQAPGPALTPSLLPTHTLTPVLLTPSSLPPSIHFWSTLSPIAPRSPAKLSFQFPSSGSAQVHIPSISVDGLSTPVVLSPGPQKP
Summary of the method: as §1

[3] = target: T3, GABPA (Homo sapiens, UniProt Q06546 1-454)
T3 sequence: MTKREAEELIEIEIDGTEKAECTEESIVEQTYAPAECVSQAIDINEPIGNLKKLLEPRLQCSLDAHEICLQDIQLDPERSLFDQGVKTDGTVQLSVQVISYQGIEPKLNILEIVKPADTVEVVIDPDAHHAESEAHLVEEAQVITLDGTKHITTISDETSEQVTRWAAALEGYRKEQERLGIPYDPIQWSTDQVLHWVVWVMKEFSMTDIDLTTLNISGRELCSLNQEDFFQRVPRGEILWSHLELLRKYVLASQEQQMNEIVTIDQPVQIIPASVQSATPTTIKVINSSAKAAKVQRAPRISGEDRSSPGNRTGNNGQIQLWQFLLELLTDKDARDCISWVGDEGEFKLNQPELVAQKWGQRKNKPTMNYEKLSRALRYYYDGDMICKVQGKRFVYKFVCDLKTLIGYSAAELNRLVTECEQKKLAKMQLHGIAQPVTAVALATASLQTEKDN
Summary of the method: as §1

[4] = target: T4, ERG (Homo sapiens, UniProt P11308 1-479)
T4 sequence: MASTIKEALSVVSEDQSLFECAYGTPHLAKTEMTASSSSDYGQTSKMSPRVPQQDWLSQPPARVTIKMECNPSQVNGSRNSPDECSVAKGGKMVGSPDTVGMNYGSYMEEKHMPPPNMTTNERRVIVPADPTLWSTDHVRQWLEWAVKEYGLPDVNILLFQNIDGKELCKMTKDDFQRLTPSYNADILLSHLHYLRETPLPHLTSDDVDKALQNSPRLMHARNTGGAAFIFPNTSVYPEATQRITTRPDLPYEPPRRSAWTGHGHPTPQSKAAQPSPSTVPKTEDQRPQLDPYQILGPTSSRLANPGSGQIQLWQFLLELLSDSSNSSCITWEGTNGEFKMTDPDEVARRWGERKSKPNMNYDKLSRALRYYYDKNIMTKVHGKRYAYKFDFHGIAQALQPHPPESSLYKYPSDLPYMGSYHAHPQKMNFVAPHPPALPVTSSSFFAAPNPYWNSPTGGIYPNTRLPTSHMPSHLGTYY
Summary of the method: as §1

[5] = target: ELF1 (Homo sapiens, UniProt P32519 1-619)
ELF1, sequence (P32519 whole entry): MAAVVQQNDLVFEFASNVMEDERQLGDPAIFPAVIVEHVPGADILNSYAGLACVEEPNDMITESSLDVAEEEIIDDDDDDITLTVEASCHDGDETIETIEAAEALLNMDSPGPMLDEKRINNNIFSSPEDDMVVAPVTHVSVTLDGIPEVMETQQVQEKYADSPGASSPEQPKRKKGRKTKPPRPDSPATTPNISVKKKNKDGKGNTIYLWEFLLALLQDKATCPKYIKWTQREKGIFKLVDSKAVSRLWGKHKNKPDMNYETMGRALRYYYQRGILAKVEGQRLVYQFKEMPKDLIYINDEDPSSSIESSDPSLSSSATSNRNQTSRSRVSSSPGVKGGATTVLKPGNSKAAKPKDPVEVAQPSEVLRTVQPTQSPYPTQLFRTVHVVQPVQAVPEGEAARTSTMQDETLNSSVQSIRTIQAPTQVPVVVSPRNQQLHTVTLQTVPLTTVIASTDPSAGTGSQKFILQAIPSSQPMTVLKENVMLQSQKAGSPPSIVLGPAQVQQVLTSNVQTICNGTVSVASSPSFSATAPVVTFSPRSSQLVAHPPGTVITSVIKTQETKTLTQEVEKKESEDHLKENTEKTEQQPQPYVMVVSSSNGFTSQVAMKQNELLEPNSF
Summary of the method: as §1

[6] = target: T5, EHF (Homo sapiens, UniProt Q9NZC4 1-300)
T5 sequence: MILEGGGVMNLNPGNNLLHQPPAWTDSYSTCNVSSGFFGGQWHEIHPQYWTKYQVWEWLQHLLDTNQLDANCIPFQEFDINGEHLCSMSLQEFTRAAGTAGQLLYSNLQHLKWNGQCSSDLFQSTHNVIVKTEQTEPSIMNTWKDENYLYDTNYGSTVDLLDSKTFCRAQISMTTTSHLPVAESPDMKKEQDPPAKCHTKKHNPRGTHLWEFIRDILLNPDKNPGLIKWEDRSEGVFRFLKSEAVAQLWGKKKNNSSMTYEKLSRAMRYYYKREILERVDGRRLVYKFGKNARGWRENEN
Summary of the method: as §1

[7] = target: SPI1 (Homo sapiens, UniProt P17947 1-270)
Summary of the method: as §1

[8] = target: SPIB (Homo sapiens, UniProt Q01892 1-262)
SPIB, sequence (Q01892 whole entry): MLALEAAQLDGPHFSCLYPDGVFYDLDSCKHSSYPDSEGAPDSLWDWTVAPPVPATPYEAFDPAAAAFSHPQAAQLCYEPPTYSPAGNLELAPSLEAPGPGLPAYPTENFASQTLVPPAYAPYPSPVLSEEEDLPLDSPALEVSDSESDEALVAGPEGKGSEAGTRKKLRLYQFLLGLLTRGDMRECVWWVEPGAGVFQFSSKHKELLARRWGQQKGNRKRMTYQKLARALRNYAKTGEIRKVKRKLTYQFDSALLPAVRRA
Summary of the method: as §1

[9] = target: T6, ELK3 (Homo sapiens, UniProt P41970 1-407)
T6 sequence: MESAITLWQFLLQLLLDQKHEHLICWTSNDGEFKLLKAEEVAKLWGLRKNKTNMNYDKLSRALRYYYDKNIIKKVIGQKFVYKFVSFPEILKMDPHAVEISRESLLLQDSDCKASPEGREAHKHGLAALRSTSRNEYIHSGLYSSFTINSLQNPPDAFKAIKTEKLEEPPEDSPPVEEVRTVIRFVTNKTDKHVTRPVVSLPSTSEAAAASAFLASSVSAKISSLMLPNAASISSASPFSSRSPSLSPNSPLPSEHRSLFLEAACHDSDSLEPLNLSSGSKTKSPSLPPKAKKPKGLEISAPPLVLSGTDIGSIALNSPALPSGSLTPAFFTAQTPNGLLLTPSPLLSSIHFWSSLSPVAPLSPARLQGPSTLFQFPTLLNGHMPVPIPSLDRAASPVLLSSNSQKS
Summary of the method: as §1

[10] = target: T7, FEV (Homo sapiens, UniProt Q99581 1-238)
T7 sequence: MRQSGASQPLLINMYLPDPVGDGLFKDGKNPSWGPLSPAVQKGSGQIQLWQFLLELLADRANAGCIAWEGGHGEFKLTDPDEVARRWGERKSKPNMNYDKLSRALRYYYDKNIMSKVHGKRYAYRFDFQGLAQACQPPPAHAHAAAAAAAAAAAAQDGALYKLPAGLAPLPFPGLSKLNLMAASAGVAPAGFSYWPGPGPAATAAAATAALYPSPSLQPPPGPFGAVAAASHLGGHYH
Summary of the method: as §1

[11] = target: ETV5 (Homo sapiens, UniProt P41161 1-510)
ETV5, sequence (P41161 whole entry): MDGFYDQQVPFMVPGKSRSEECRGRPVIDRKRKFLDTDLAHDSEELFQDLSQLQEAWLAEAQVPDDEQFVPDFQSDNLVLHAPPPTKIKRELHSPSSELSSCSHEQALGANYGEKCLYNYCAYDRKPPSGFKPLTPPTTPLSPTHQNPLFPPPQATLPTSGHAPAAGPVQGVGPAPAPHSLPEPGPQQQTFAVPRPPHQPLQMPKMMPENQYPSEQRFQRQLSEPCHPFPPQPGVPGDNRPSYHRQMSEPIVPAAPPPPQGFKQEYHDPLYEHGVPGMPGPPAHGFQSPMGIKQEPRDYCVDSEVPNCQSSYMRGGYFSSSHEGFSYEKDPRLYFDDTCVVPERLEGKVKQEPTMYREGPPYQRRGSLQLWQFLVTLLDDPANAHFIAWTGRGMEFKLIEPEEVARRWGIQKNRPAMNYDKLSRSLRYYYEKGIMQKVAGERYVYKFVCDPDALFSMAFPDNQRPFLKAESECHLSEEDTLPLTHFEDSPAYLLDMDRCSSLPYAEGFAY
Summary of the method: as §1

[12] = target: T8, SPIC (Homo sapiens, UniProt Q8N5J4 1-248)
T8 sequence: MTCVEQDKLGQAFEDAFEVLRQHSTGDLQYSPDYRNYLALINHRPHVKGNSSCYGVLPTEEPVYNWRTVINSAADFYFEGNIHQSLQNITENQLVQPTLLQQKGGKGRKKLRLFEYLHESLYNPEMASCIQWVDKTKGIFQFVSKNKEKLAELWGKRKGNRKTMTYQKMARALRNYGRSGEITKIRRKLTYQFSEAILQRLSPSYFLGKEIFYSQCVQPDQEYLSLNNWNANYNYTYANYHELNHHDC
Summary of the method: as §1

[13] = target: ELF4 (Homo sapiens, UniProt Q99607 1-663)
ELF4, sequence (Q99607 whole entry): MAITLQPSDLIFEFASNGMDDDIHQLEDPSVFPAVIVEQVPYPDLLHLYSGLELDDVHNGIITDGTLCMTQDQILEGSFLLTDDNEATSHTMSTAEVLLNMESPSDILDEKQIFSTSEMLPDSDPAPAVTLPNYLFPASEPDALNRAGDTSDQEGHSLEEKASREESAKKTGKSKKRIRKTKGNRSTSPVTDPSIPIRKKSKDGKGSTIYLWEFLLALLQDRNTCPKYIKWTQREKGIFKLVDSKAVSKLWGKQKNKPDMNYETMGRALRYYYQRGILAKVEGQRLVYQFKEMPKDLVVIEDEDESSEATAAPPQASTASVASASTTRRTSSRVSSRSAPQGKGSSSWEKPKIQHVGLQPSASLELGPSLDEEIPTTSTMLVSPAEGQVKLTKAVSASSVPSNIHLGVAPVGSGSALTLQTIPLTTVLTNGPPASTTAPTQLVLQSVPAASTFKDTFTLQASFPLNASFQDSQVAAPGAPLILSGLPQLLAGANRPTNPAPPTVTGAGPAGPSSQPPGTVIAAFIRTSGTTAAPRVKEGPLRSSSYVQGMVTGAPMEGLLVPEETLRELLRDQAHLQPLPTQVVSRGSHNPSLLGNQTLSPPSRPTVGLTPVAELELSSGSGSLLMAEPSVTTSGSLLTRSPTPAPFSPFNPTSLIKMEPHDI
Summary of the method: as §1

[14] = target: T9, ELK4 (Homo sapiens, UniProt P28324-2 1-405)
T9 sequence: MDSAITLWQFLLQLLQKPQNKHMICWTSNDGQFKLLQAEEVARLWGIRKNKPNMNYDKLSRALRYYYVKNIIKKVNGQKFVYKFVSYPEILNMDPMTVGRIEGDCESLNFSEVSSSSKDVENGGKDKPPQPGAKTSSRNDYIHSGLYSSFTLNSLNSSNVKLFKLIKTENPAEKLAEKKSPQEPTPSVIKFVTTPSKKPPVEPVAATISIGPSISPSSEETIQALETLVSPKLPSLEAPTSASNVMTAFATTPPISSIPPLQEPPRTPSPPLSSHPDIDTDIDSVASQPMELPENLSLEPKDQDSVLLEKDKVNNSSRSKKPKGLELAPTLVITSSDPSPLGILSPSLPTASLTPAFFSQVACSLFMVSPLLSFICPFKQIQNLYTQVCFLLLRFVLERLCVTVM
Summary of the method: as §1

[15] = target: T10, ETV2 (Homo sapiens, UniProt O00321 1-342)
T10 sequence: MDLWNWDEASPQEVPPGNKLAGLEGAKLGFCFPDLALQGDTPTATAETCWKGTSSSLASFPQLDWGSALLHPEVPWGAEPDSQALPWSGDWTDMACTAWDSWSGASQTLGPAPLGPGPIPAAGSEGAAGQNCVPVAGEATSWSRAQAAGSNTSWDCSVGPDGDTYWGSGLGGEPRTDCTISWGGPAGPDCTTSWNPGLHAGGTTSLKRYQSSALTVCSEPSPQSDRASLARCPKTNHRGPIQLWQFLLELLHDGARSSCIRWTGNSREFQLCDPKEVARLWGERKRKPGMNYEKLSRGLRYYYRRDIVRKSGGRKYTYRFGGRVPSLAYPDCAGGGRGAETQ
Summary of the method: as §1

[16] = target: T11, ELF3 (Homo sapiens, UniProt P78545 1-371)
T11 sequence: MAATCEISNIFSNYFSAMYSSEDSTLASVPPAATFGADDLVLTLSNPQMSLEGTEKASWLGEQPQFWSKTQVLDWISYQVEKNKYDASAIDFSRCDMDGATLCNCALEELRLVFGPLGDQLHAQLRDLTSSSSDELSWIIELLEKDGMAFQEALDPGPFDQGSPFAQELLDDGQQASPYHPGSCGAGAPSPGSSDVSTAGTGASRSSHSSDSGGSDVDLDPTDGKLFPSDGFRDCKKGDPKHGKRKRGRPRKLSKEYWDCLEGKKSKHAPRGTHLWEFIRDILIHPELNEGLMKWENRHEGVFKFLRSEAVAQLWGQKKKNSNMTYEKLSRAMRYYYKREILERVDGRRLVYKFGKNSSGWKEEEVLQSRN
Summary of the method: as §1

[17] = target: ETV1 (Homo sapiens, UniProt P50549 1-477)
ETV1, sequence (P50549 whole entry): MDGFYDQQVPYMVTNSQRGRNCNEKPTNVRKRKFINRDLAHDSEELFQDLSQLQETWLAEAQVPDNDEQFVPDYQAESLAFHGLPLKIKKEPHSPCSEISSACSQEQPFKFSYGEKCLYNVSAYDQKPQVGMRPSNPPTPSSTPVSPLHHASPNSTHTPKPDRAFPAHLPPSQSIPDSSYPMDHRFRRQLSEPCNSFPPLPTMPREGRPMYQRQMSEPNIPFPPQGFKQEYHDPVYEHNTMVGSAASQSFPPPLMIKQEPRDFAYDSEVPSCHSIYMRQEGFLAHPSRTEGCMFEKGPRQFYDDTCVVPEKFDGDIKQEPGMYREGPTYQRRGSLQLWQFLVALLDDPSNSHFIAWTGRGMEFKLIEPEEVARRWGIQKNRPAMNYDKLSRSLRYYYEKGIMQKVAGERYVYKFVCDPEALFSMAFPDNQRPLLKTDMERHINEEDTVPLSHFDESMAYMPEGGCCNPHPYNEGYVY
Summary of the method: as §1

Sequence	binding signal [1]	binding signal [2]	binding signal [3]	binding signal [4]	binding signal [5]	binding signal [6]	binding signal [7]	binding signal [8]	binding signal [9]	binding signal [10]	binding signal [11]	binding signal [12]	binding signal [13]	binding signal [14]	binding signal [15]	binding signal [16]	binding signal [17]
ACATGT	1.23 fold enrichment (6-mer frequency, TF over GST control)	1.14 fold enrichment (6-mer frequency, TF over GST control)	1.05 fold enrichment (6-mer frequency, TF over GST control)	1.11 fold enrichment (6-mer frequency, TF over GST control)	1.19 fold enrichment (6-mer frequency, TF over GST control)	1.09 fold enrichment (6-mer frequency, TF over GST control)	1.14 fold enrichment (6-mer frequency, TF over GST control)	1.15 fold enrichment (6-mer frequency, TF over GST control)	1.06 fold enrichment (6-mer frequency, TF over GST control)	1.03 fold enrichment (6-mer frequency, TF over GST control)	1.16 fold enrichment (6-mer frequency, TF over GST control)	1.13 fold enrichment (6-mer frequency, TF over GST control)	1.15 fold enrichment (6-mer frequency, TF over GST control)	1.27 fold enrichment (6-mer frequency, TF over GST control)	1.21 fold enrichment (6-mer frequency, TF over GST control)	1.02 fold enrichment (6-mer frequency, TF over GST control)	1.09 fold enrichment (6-mer frequency, TF over GST control)
GAAGTG	1.46 fold enrichment (6-mer frequency, TF over GST control)	1.7 fold enrichment (6-mer frequency, TF over GST control)	1.49 fold enrichment (6-mer frequency, TF over GST control)	1.87 fold enrichment (6-mer frequency, TF over GST control)	1.52 fold enrichment (6-mer frequency, TF over GST control)	1.71 fold enrichment (6-mer frequency, TF over GST control)	2.8 fold enrichment (6-mer frequency, TF over GST control)	1.61 fold enrichment (6-mer frequency, TF over GST control)	1.75 fold enrichment (6-mer frequency, TF over GST control)	1.88 fold enrichment (6-mer frequency, TF over GST control)	1.73 fold enrichment (6-mer frequency, TF over GST control)	2.01 fold enrichment (6-mer frequency, TF over GST control)	1.6 fold enrichment (6-mer frequency, TF over GST control)	1.32 fold enrichment (6-mer frequency, TF over GST control)	1.65 fold enrichment (6-mer frequency, TF over GST control)	1.65 fold enrichment (6-mer frequency, TF over GST control)	1.86 fold enrichment (6-mer frequency, TF over GST control)
ACCCCA	1.05 fold enrichment (6-mer frequency, TF over GST control)	1.12 fold enrichment (6-mer frequency, TF over GST control)	1.15 fold enrichment (6-mer frequency, TF over GST control)	1.08 fold enrichment (6-mer frequency, TF over GST control)	1.11 fold enrichment (6-mer frequency, TF over GST control)	1.11 fold enrichment (6-mer frequency, TF over GST control)	1.08 fold enrichment (6-mer frequency, TF over GST control)	1.05 fold enrichment (6-mer frequency, TF over GST control)	1.02 fold enrichment (6-mer frequency, TF over GST control)	1.07 fold enrichment (6-mer frequency, TF over GST control)	1.05 fold enrichment (6-mer frequency, TF over GST control)	1.15 fold enrichment (6-mer frequency, TF over GST control)	1.12 fold enrichment (6-mer frequency, TF over GST control)	1.2 fold enrichment (6-mer frequency, TF over GST control)	1.04 fold enrichment (6-mer frequency, TF over GST control)	1.04 fold enrichment (6-mer frequency, TF over GST control)	1.06 fold enrichment (6-mer frequency, TF over GST control)
